Among the data in PubChem BioAssay are composite z-score values, retold here.

A short description of the first experiment: small molecules captured by biotinylated probe aFGF2 – biochemical, small-molecule microarray, fluorescence 635/667, stem cell growth factor project, primary screen (AID 1067).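 Further: measures binding of biotinylated aFGF2 protein to printed compounds on slides; z-score merges feature fluorescence and signal-to-noise across triplicate slides.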 The following applies: higher = more signal.
Regarding `COc1ccc([Si](C)(C)[C@H]2[C@H](CCO)O[C@@]3(C(=O)N(Cc4cccc(N5C(=O)COc6ccccc65)c4)c4ccccc43)[C@@H]2C)cc1`, the composite z-score is -0.0877.

`CCCCCCc1nc(C2CC2)cc2c1[Si](C(C)C)(C(C)C)OC2`: the composite z-score was -0.14.

Regarding `C=CCNC(=O)[C@@H]1[C@H]2C(=O)O[C@H](c3ccccc3)[C@H](c3ccccc3)N2[C@H](c2ccc(O)cc2)[C@@]12C(=O)N(C(=O)OCCOC)c1ccc(C#CC3(O)CCCCCC3)cc12`, the composite z-score was -0.176.

Regarding `CC(CO)N1C(=O)[C@@H]2[C@H]3C(=O)OCC=C[C@H]3OC23C=CCN(Cc2ccccc2)C(=O)[C@@H]13` (stereo partly drawn), the composite z-score is -0.166.

For `[N-]=[N+]=NCc1ccccc1C[C@@]1(C(=O)NCc2ccccc2)N=C(c2ccc(OCCCO)cc2)O[C@@H]1c1ccccc1N=[N+]=[N-]`, the composite z-score is 0.0075.

In turn, `C=CCN1Cc2ccccc2[C@H]2OC(c3ccc(OCCCO)cc3)=N[C@@]2(CC=C)C1=O` registered a composite z-score of 0.0188.

For the compound `Cc1cc(C)cc(N2C(=O)CSC2c2cccc([N+](=O)[O-])c2)c1` (stereo not drawn), the composite z-score was -0.0036.

Turning to `CCOc1cc(C(O)C2C=CC3C(=O)N(C)C(=O)C3N2Nc2ccccc2)ccc1O` (stereo not drawn), the composite z-score came out at 0.0827.

Regarding `[N-]=[N+]=Nc1ccccc1C[C@]1(C(N)=O)N=C(c2ccc(OCCCO)cc2)O[C@H]1c1ccccc1N=[N+]=[N-]`, the composite z-score came out at 0.0598.

With `NC(=O)NCC#Cc1ccc2c(c1)[C@]1(C(=O)N2)[C@H](C(=O)O)[C@H]2C(=O)O[C@H](c3ccccc3)[C@H](c3ccccc3)N2[C@@H]1c1ccc(OCCO)cc1`, the composite z-score was -0.139.

In the case of `CCCCCCc1nc(C2CC2)cc2c1[Si](C(C)C)(C(C)C)O[C@H]2c1ccccc1`, the composite z-score is -0.0286.

`COc1cc2c(cc1OC)CN(C(=O)[C@@H]1[C@H]3C(=O)O[C@H](c4ccccc4)[C@H](c4ccccc4)N3[C@H](c3ccc(OCCO)cc3)[C@@]13C(=O)Nc1ccc(C#CC4(O)CCCCCC4)cc13)CC2` displayed a composite z-score of 0.0246.

With `O=C1C[C@@](C(=O)NCCN2CCOCC2)(c2ccc([N+](=O)[O-])cc2)[C@@H](c2ccc(CO)cc2I)N1C1CCCCC1`, the composite z-score was -0.0736.

Take `COC(=O)[C@@]1(Cc2ccc(F)cc2)[C@H]2c3cc(C(=O)N4CCCC4)n(CCc4ccc(O)c(O)c4)c3C[C@H]2CN1C(=O)c1ccccc1`: the composite z-score is 0.57.

As to `CC(C)N1C(=O)C[C@@](C(=O)NCCCN(C)C)(c2ccc([N+](=O)[O-])cc2)[C@H]1c1ccc(CO)cc1`, the composite z-score was -0.0328.

For the compound `COC(=O)C1=CC(CCCO)=CC(C2CC2)N(C)C=C1C(=O)OC` (stereo not drawn), the composite z-score was -0.101.

With `COC(=O)c1c(CC[C@@H](CO)NC(=O)N2CCC[C@H]2Cn2cc(Cc3ccccc3)nn2)oc(C(C)=O)c1C(=O)OC`, the composite z-score was -0.0759.

The compound `O=C(N1CCCCC1)[C@@]1(CCS(=O)(=O)c2ccccc2)COC(c2ccc(OCCCO)cc2)=N1` showed a composite z-score of 0.237.

As to `CC1=C[C@@]2(CO)C(=O)[C@]3(CO3)[C@@H]1[C@H]1[C@]2(C)C=C(CO)C(=O)[C@]12CO2`, the composite z-score was -0.0782.

Turning to `CCCNC(=O)[C@@]1(c2ccc([N+](=O)[O-])cc2)CC(=O)N(C2CCCCC2)[C@@H]1c1ccc(CO)cc1`, the composite z-score is -0.0133.

For `NC(=O)NCC#Cc1ccc2c(c1)[C@]1(C(=O)N2)[C@H](C(=O)NC[C@H](O)c2ccccc2)[C@H]2C(=O)O[C@H](c3ccccc3)[C@H](c3ccccc3)N2[C@@H]1c1ccc(OCCO)cc1`, the composite z-score was -0.031.

Take `O=C1NC(=O)C2C1C=CC(C(O)CCc1ccccc1)N2Nc1ccc(Cl)cc1Cl` (stereo not drawn): the composite z-score stood at 0.153.

Take `CCCCC=C[C@@H](NC(=O)c1ccc(-c2ccccc2)cc1)c1ccccc1`: the composite z-score was -0.021.

Consider `COc1ccc([Si](C)(C)[C@@H]2[C@@H](CC(=O)N(CCO)Cc3ccccc3)O[C@]3(C(=O)N(Cc4cccc(N5CCOC5=O)c4)c4ccccc43)[C@H]2C)cc1`, for which the composite z-score was -0.117.

Take `CC(C)N1CC=CC23O[C@@H]4C=CCOC(=O)[C@@H]4[C@H]2C(=O)N(CCCO)[C@@H]3C1=O` (stereo partly drawn): the composite z-score is -0.188.

As to `C=CCNC(=O)[C@H]1[C@@H]2C(=O)O[C@@H](c3ccccc3)[C@@H](c3ccccc3)N2[C@@H](c2ccc(O)cc2)[C@]12C(=O)N(C(=O)OCCOC)c1ccccc12`, the composite z-score was found to be 0.0407.

In the case of `O=C1OCC=C[C@H]2OC34C=CCN(c5ccc(Cl)cc5)C(=O)[C@H]3N(CCO)C(=O)[C@@H]4[C@@H]12` (stereo partly drawn), the composite z-score is -0.147.

A short description of a further experiment: small molecules captured by biotinylated probe aFGF10 – biochemical, small-molecule microarray, fluorescence 635/667, stem cell growth factor project, primary screen (AID 1071).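 Further: score merges 667 nm spot intensity and signal to noise from triplicate slides.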 The following applies: higher = more signal.
As to `Cc1ccc(S[C@]2(C(=O)O)CC(=O)N(Cc3cc(C(F)(F)F)cc(C(F)(F)F)c3)[C@@H]2c2ccc(CO)cc2)cc1`, the composite z-score is -1.71.

For `CCOC(=O)[C@H]1[C@@H]2C(=O)N3CCC[C@H]3[C@H](O[Si](C(C)C)(C(C)C)C(C)C)[C@H]2C=C2CCN(S(=O)(=O)c3ccc(C)cc3)C[C@H]21`, the composite z-score was found to be 0.248.

With `CO[C@H]1O[C@H](CO)[C@@H](OC(=O)Nc2ccccc2-c2ccccc2)[C@H](OC(=O)Nc2ccc3c(c2)OCO3)[C@H]1OC(=O)Nc1ccc2c(c1)OCO2`, the composite z-score worked out at 0.937.

With `COc1ccccc1CN1C(=O)c2ccccc2[C@@]2(Cc3ccccc3N(CC(F)(F)F)C2=O)[C@@H]1c1ccc(CO)cc1`, the composite z-score was -0.244.

As to `CN(C)C(=O)[C@@]1(Cc2ccccc2CN=[N+]=[N-])N=C(c2ccc(OCCCO)cc2)O[C@H]1c1ccccc1CN=[N+]=[N-]`, the composite z-score is 0.776.

For `COc1ccc(CCN2C(=O)[C@@]3(Cc4ccccc42)c2ccccc2C(=O)N(Cc2ccccc2OC)[C@H]3c2ccc(CO)cc2)cc1`, the composite z-score was -0.0162.

On to `O=C1C2C=CC(C(O)c3ccc(Br)cc3)N(Nc3ccccc3F)C2C(=O)N1c1ccccc1` (stereo not drawn), for which the composite z-score was determined as 0.178.

In turn, `C=CCC(OC(C)=O)[C@@H]1[C@@H](N(Cc2cccc3ccccc23)C(=O)Cc2ccc(OC)cc2)c2cc(OCCCO)ccc2N1C(=O)c1ccc2ccccc2n1` (stereo partly drawn) showed a composite z-score of 0.11.

Consider `COC(=O)C(CC#Cc1ccc2c(c1)[C@]1(C(=O)N2)[C@H](c2ccccc2OCCO)N2[C@H](c3ccccc3)[C@H](c3ccccc3)OC(=O)[C@H]2[C@@H]1C(=O)NC[C@H](O)c1ccccc1)C(=O)OC`, for which the composite z-score was found to be 0.767.

Compound `COc1ccc([Si](C)(C)[C@H]2[C@H](CCO)O[C@@]3(C(=O)N(Cc4cccc(N5C(=O)COc6ccccc65)c4)c4ccccc43)[C@@H]2C)cc1` registered a composite z-score of 0.126.

With `CCCCCCc1nc(C2CC2)cc2c1[Si](C(C)C)(C(C)C)OC2`, the composite z-score is -0.715.

On to `C=CCNC(=O)[C@@H]1[C@H]2C(=O)O[C@H](c3ccccc3)[C@H](c3ccccc3)N2[C@H](c2ccc(O)cc2)[C@@]12C(=O)N(C(=O)OCCOC)c1ccc(C#CC3(O)CCCCCC3)cc12`, for which the composite z-score was -1.52.

Consider `CC(CO)N1C(=O)[C@@H]2[C@H]3C(=O)OCC=C[C@H]3OC23C=CCN(Cc2ccccc2)C(=O)[C@@H]13` (stereo partly drawn), for which the composite z-score was -0.166.

In turn, `[N-]=[N+]=NCc1ccccc1C[C@@]1(C(=O)NCc2ccccc2)N=C(c2ccc(OCCCO)cc2)O[C@@H]1c1ccccc1N=[N+]=[N-]` returned a composite z-score of 0.629.

On to `C=CCN1Cc2ccccc2[C@H]2OC(c3ccc(OCCCO)cc3)=N[C@@]2(CC=C)C1=O`, for which the composite z-score was -0.177.

With `Cc1cc(C)cc(N2C(=O)CSC2c2cccc([N+](=O)[O-])c2)c1` (stereo not drawn), the composite z-score turned out to be 0.887.

For the compound `CCOc1cc(C(O)C2C=CC3C(=O)N(C)C(=O)C3N2Nc2ccccc2)ccc1O` (stereo not drawn), the composite z-score is 0.305.

Compound `[N-]=[N+]=Nc1ccccc1C[C@]1(C(N)=O)N=C(c2ccc(OCCCO)cc2)O[C@H]1c1ccccc1N=[N+]=[N-]` yielded a composite z-score of 1.05.

In turn, `NC(=O)NCC#Cc1ccc2c(c1)[C@]1(C(=O)N2)[C@H](C(=O)O)[C@H]2C(=O)O[C@H](c3ccccc3)[C@H](c3ccccc3)N2[C@@H]1c1ccc(OCCO)cc1` showed a composite z-score of 0.0382.

`CCCCCCc1nc(C2CC2)cc2c1[Si](C(C)C)(C(C)C)O[C@H]2c1ccccc1` came in with a composite z-score of 0.698.

`COc1cc2c(cc1OC)CN(C(=O)[C@@H]1[C@H]3C(=O)O[C@H](c4ccccc4)[C@H](c4ccccc4)N3[C@H](c3ccc(OCCO)cc3)[C@@]13C(=O)Nc1ccc(C#CC4(O)CCCCCC4)cc13)CC2` came in with a composite z-score of 1.15.

Compound `O=C1C[C@@](C(=O)NCCN2CCOCC2)(c2ccc([N+](=O)[O-])cc2)[C@@H](c2ccc(CO)cc2I)N1C1CCCCC1` had a composite z-score of 0.262.

`COC(=O)[C@@]1(Cc2ccc(F)cc2)[C@H]2c3cc(C(=O)N4CCCC4)n(CCc4ccc(O)c(O)c4)c3C[C@H]2CN1C(=O)c1ccccc1`: the composite z-score was 0.146.

With `CC(C)N1C(=O)C[C@@](C(=O)NCCCN(C)C)(c2ccc([N+](=O)[O-])cc2)[C@H]1c1ccc(CO)cc1`, the composite z-score is 0.589.

In the case of `COC(=O)C1=CC(CCCO)=CC(C2CC2)N(C)C=C1C(=O)OC` (stereo not drawn), the composite z-score was -0.0269.

Consider `COC(=O)c1c(CC[C@@H](CO)NC(=O)N2CCC[C@H]2Cn2cc(Cc3ccccc3)nn2)oc(C(C)=O)c1C(=O)OC`, for which the composite z-score was found to be 0.325.

In turn, `O=C(N1CCCCC1)[C@@]1(CCS(=O)(=O)c2ccccc2)COC(c2ccc(OCCCO)cc2)=N1` gave a composite z-score of 0.253.

Compound `CC1=C[C@@]2(CO)C(=O)[C@]3(CO3)[C@@H]1[C@H]1[C@]2(C)C=C(CO)C(=O)[C@]12CO2` came in with a composite z-score of 0.345.

With `CCCNC(=O)[C@@]1(c2ccc([N+](=O)[O-])cc2)CC(=O)N(C2CCCCC2)[C@@H]1c1ccc(CO)cc1`, the composite z-score came to 0.588.

`NC(=O)NCC#Cc1ccc2c(c1)[C@]1(C(=O)N2)[C@H](C(=O)NC[C@H](O)c2ccccc2)[C@H]2C(=O)O[C@H](c3ccccc3)[C@H](c3ccccc3)N2[C@@H]1c1ccc(OCCO)cc1` gave a composite z-score of 0.852.

Compound `O=C1NC(=O)C2C1C=CC(C(O)CCc1ccccc1)N2Nc1ccc(Cl)cc1Cl` (stereo not drawn) returned a composite z-score of 0.229.

For the compound `CCCCC=C[C@@H](NC(=O)c1ccc(-c2ccccc2)cc1)c1ccccc1`, the composite z-score is 0.457.

The compound `COc1ccc([Si](C)(C)[C@@H]2[C@@H](CC(=O)N(CCO)Cc3ccccc3)O[C@]3(C(=O)N(Cc4cccc(N5CCOC5=O)c4)c4ccccc43)[C@H]2C)cc1` registered a composite z-score of 0.476.

Turning to `CC(C)N1CC=CC23O[C@@H]4C=CCOC(=O)[C@@H]4[C@H]2C(=O)N(CCCO)[C@@H]3C1=O` (stereo partly drawn), the composite z-score was 0.425.

In the case of `C=CCNC(=O)[C@H]1[C@@H]2C(=O)O[C@@H](c3ccccc3)[C@@H](c3ccccc3)N2[C@@H](c2ccc(O)cc2)[C@]12C(=O)N(C(=O)OCCOC)c1ccccc12`, the composite z-score is 1.16.

For `O=C1OCC=C[C@H]2OC34C=CCN(c5ccc(Cl)cc5)C(=O)[C@H]3N(CCO)C(=O)[C@@H]4[C@@H]12` (stereo partly drawn), the composite z-score is -0.0609.
